NS1 inh: blocks influenza NS1 protein function. hit rate 0.4% among 270,000. Potency, µM (doses to about 46.1 µM), without a hit: at the highest dose activity, positive = more growth; note: potency is the fitted concentration of half-maximal effect; actives are rising curves; nearly all actives have a fitted effect of over 50% in size
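Growth recovery, yeast-based: influenza A NS1 expressed in S. cerevisiae causes slow growth, and suppressors are detected by OD600. The parent strain without NS1 is used as positive control.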
SARS PLpro yeast: SARS-CoV PLP inhibition in yeast. AID 485353. S. cerevisiae expressing SARS-CoV PLpro, growth rescue. hit rate 0.19% among 330,000. Potency, µM (titrated, usually from 32.9 µM), for inactives: at the top dose activity, positive = growth rescue, actives largely listed as activators; note: potency is the fitted concentration of half-maximal effect; 0% is about no effect; nearly all actives have a fitted effect of over 55% in size
LmPK inh: blocks Leishmania mexicana pyruvate kinase activity. Q27686. hit rate 0.37% among 290,000. purified LmPK, Kinase-Glo ATP luminescence, 1 h. Potency, µM (titrated, usually from 57.5 µM), for inactives: at the top dose activity change, negative = inhibition, actives largely listed as inhibitors; active = well fitted curve in the direction sought with a large enough effect; inconclusive = small, poorly fitted or top-dose-only effect, or another doubt; inactive = no such curve, though single readings can be large; an effect the other way counts as inactive or inconclusive; note: potency is the fitted concentration of half-maximal effect; % is set by controls: 0 for no effect and ±100 for the full control effect
Target sequence (Q27686 whole entry, looked up): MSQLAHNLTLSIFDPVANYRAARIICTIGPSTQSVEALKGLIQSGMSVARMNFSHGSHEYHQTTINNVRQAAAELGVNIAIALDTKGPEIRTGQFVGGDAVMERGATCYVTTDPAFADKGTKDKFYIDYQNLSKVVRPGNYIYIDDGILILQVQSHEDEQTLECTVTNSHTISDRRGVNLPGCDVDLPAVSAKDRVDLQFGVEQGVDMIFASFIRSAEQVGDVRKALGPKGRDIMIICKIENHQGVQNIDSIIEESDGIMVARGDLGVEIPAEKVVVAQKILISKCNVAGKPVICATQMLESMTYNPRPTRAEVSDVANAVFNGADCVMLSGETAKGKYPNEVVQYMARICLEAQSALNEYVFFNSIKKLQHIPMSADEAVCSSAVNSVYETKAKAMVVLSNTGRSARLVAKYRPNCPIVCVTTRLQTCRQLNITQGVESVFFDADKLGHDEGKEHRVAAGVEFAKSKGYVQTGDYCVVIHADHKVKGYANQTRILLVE
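ATP generated from ADP (0.1 mM) and PEP (0.5 mM) by 0.1 nM LmPK over 1 h at room temperature (pH 7.2 imidazole buffer) was detected by coupled luciferase luminescence. Values were normalized to uninhibited and no-enzyme wells.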
Cycloheximide cs: counter-screen hit for Shiga toxin inhibitors, cycloheximide; cell reporter, cycloheximide protein synthesis inhibition counterscreen; max response, %; hit rate 12% among 300,000; AID 2314; in the data active = max response mostly above about 13%, no sharp cut-off; inactive = mostly below about 14%; note: read at 38.3 µM for the half of the compounds with a filed dose; 0% is about no effect
Shiga inhibitor: blocks Shiga toxin action in Vero cells. Vero cells, Shiga toxin protein synthesis inhibition reporter. inhibition, % at 38.7 µM. hit rate 9.2% among 290,000; in the data active = inhibition mostly above about 28%, no sharp cut-off; inactive = mostly below about 43%; note: 0% is about no effect
Tb PYK inh: blocks Trypanosoma brucei pyruvate kinase; Q57TT1; TbPYK enzyme, Kinase-Glo Plus ATP luminescence, 45 min; Potency, µM (highest dose often 76.8 µM), inactives show top-dose activity, negative = inhibition, actives largely listed as inhibitors; hit rate 0.12% among 410,000; AID 624173; active = well fitted curve in the direction sought with a large enough effect; inconclusive = small, poorly fitted or top-dose-only effect, or another doubt; inactive = no such curve, though single readings can be large; an effect the other way counts as inactive or inconclusive; note: potency is the fitted concentration of half-maximal effect; % is set by controls: 0 for no effect and ±100 for the full control effect; nearly all actives have a fitted effect of over 50% in size
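In this concentration-response screen, enzyme-free wells defined baseline while DMSO plates tracked drift. Each reaction combined TbPYK, substrate, compound and 130 uM ADP for 45 min at room temperature. Kinase-Glo Plus luminescence gave the signal.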
Starred values were filed as active, the others as inactive; ? = inconclusive; . = no result shown; [ ] = another dose, or the depositor's remark. The sample as a whole holds a higher share of hits than the screen did. Unless noted, calls come from the whole dose curve.

SMILES	NS1 inh	SARS PLpro yeast	LmPK inh	Cycloheximide cs	Shiga inhibitor	Tb PYK inh
CCc1ccccc1NC(=O)c1cc(-c2ccc(F)cc2)on1	.	0%	-13%	21	33	0%
CSc1ccc(CN2CCC2(C)C(=O)Nc2cccc(Oc3ccccc3)c2)cc1 (centres undefined)	.	.	.	.	.	0%
CCOc1ncccc1C(=O)Nc1ccc(C)c(S(=O)(=O)N2CCCCCC2)c1	.	-4%	.	.	.	2%
COC(=O)C1=C(C(=O)OC)[C@@H]2N(C)c3ccccc3[C@@]23C[C@@H](C(=O)OC)N(S(=O)(=O)c2ccc([N+](=O)[O-])cc2)C3=N1	.	.	4%[11.5 µM]	.	.	.
Cc1ccc(-c2noc(-c3ccccc3C(=O)N3CCN(C)CC3)n2)cc1	9%	10%	4%	13	60	9%
COc1ccc(S(=O)(=O)N2CCCc3ccccc32)cc1[N+](=O)[O-]	-2%	-1%	0%	-5	-8	-1%
CCC(C)Oc1cc(-c2ccnc(Nc3cccc(Cl)c3)n2)ccn1 (centres undefined)	1%	-4%	-3%	4	19	?
Cc1ccc(SCC(=O)N2CCCC2)cc1	4%	-1%	-1%	23*	124*	-6%
COc1cccc(CN2C(=NC(=O)C3CC3)SC3CS(=O)(=O)CC32)c1 (centres undefined)	8%	?	-14%	-10	33	2%
O=C(NCCc1ccccc1)C(=O)Nc1ccc2c(c1)OCCO2	.	-4%	8%	27*	74*	4%
O=C(/C=C/c1ccccc1)Oc1ccc(C(=S)N2CCOCC2)cc1	.	-4%	2%	15	-5	1%
CC1CCCN(C(=O)COC(=O)c2cc(Br)ccc2O)C1 (centres undefined)	.	-6%	.	.	.	4%
O=C1c2cccc3c2C2(O)c4c1cccc4C(=O)c1cccc(c12)C3=O	.	.	.	.	.	3%
Cc1ccc(CC(=O)Nc2nc3ccccc3s2)cc1	-25%	-6%	0%	40*	174*	0%
COc1ccc(S(=O)(=O)Nc2cccc(-c3ccc(N4CCCC4)nn3)c2)cc1F	.	.	.	.	.	0%
CC/C(=N\NC(=O)c1csc(C)c1C)c1cccs1	-25%	-19%	-3%	37*	95*	3%
Cc1cccc(NC(=O)CN2CCN(C(=O)c3cccc(-n4cnnn4)c3)CC2)c1C	.	1%	.	.	.	-17%
COCCSc1nnc(NS(=O)(=O)Cc2ccccc2)s1	1%	-2%	-9%	2	6	0%
CNS(=O)(=O)c1cc(Cl)ccc1Sc1ccccc1C(=O)O	2%	0%	8%	1	-4	0%
O=C(CCSc1nc2ccccc2o1)Nc1ccccc1	-67%	1%	3%	1	4	0%
O=c1c2ccccc2ncn1CCOc1ccccc1[N+](=O)[O-]	2%	0%	-4%	26*	37	0%
O=C(CNC(=O)c1ccc(Br)cc1)OC1CCOC1=O (centres undefined)	.	.	.	.	.	5%
Cn1cc(SCC(=O)Nc2nc3ccccc3s2)c2ccccc21	-67%	-26%	6%	29*	24	-12%
COCCCn1c(=S)[nH]c2c(sc3ccccc32)c1=O	.	1%	5%	29*	16	-29%
COc1ccccc1NC(=O)C(=O)N/N=C/c1cccs1	-31%	-47%	-23%	38*	99*	-8%
SMILES	NS1 inh	SARS PLpro yeast	LmPK inh	Cycloheximide cs	Shiga inhibitor	Tb PYK inh
O=C(NC(=S)Nc1cccc2cc(O)ccc12)c1ccco1	-12%	3%	-1%	13	33	-1%
Cc1ccccc1OCC(=O)NCC1CCCO1 (centres undefined)	-5%	-2%	-1%	1	67	0%
CCOC(=O)C1CCCN(C2=NC(=O)/C(=C/c3ccc(N(C)C)cc3)S2)C1 (centres undefined)	-7%	0%	-3%	26*	33*	-7%
CC(C)NC(=S)NC(=O)c1ccc(Cl)cc1Cl	1%	7.9µM*	0%	10	2	-10%
O=C(NC(=S)N1CCOCC1)c1cn(-c2ccccc2)nc1-c1ccccc1	.	3%	.	.	.	-17%
COc1ccc(C2C(C(=O)c3ccco3)=C(O)C(=O)N2CCCn2ccnc2)c(OC)c1 (centres undefined)	15%	1%	2%	32*	48	3%
COc1cccc2c3cccc(OC)c3c3[nH]cnc3c12	.	.	.	.	.	-6%
N#C/C(=C\c1ccc(Cl)cc1)c1nc2ccccc2o1	0%	-20%	1%	10	3	-8%
O=C1NCCN(CC2CCN(CCc3ccc(Cl)c(Cl)c3)CC2)C1=O	.	.	.	.	.	3%
C/C(=N\Nc1ccc(F)cc1F)c1cccs1	10%	-2%	-9%	35*	64	.
Cc1ccc(N2C(=O)SC(Cc3ccccc3)C2=O)cc1 (centres undefined)	-5%	0%	2%	14*	42*	?
COc1ccccc1NC(=O)c1cc2c(=O)n(Cc3cccs3)ccc2nc1C	.	.	.	.	.	0%
Cc1ccc2nc(C(Cl)(Cl)Cl)nc(N/N=C/c3ccncc3)c2c1	.	3%	-1%	-3	43	2%
CC(=O)NCCC1CCCCN1C(=O)c1cc(COc2cc(C)ccc2C)on1 (centres undefined)	-7%	10%	-1%	45*	101*	0%
O=C(Cc1ccc(Cl)cc1)NCc1ccccc1Cl	.	1%	0%	50*	115	-2%
CCOc1ccc(C(=O)NC2CCCCCCC2)cc1	.	.	.	.	.	-8%
O=C(CSc1nnnn1-c1ccccc1)c1ccco1	.	-1%	0%	36*	27	-3%
COc1cc(/C=C2/C(=O)NC(=O)N(c3ccc(C)cc3)C2=O)cc(OC)c1OC	4%	2%	7%	27*	67*	?
O=C(/C=C/c1ccccc1[N+](=O)[O-])Nc1ccccc1	0%	-2%	?	36*	101*	2%
COC(=O)c1ccc(OCC(=O)c2ccccc2)cc1	-16%	7%	?	46*	67*	3%
Cc1c(NC(=O)c2cc(=O)c3cc(Cl)ccc3o2)c(=O)n(-c2ccccc2)n1C	.	.	.	.	.	-2%
CCC(CO)Nc1ncnc2c1cnn2-c1ccc(Cl)cc1 (centres undefined)	-4%	5%	0%	40*	47	0%
CC1(C)CC(=O)C(C(N)=NC(=O)c2ccc([N+](=O)[O-])cc2)=C(O)C1	.	2%	-5%	18*	62	3%
O=C(CSc1nc2ccccc2o1)c1ccc2c(c1)OCCO2	1%	2%	0%	40*	98*	-3%
CCc1ccc(OCC(=O)N/N=C/c2ccc(OS(=O)(=O)c3ccc(C)cc3)c(OC)c2)cc1	24%	22%	3%	13*	9	-15%
COC(=O)c1ccccc1NC(=O)CSc1nc2nc(C)cc(C)n2n1	.	.	.	.	.	2%
Cc1cccnc1NC(=O)C1COc2ccccc2O1 (centres undefined)	.	-4%	1%	6	12	2%
CC(=O)Nc1ccc(NC(=O)c2ccccc2F)cc1	-1%	-1%	-5%	20*	58*	8%
